# HT1080-NT tox: qHTS for induction of synthetic lethality in tumor cells producing 2HG: qHTS for the HT-1080-NT fibrosarcoma cell line; hit rate 1.6% among 360,000; HT-1080-NT fibrosarcoma viability, CellTiter-Glo ATP luminescence, 48 h; Potency, µM (titrated, usually from 46.1 µM), most hits filed as cytotoxic; AID 686970, 2013;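 further: NT is the 2HG producing partner of a matched IDH1 knockdown line; nearly all actives have a fitted effect of over 55% in size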
#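 Viability by CellTiter-Glo luminescence after 48 h compound exposure at 37C of HT-1080-NT cells (750/well, RPMI, 5% FBS). % activity scaled between DMSO wells and medium-only wells, then curve-fitted and categorized by curve class.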
# KB-V1 MDR tox: qHTS assay for MDR1-selective chemotherapeutics: Primary screen using the drug-selected MDR subline cells KB-V1; Potency, µM (series often up to 46.1 µM), hits mostly cytotoxic; AID 1347076, 2019; hit rate 3.4% among 400,000; KB-V1 MDR cells viability, CellTiter-Glo, 72 h; further: nearly all actives have a fitted effect of over 60% in size
#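 Cells of the MDR subline KB-V1 are plated, dosed with compound at multiple concentrations, and incubated 72 h at 37 degrees C; CellTiter-Glo is then added and luminescence read after 10 min.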
# HT1080 IDH1KD tx: qHTS for induction of synthetic lethality in tumor cells producing 2HG: qHTS for the HT-1080-IDH1KD cell line; HT-1080 IDH1 knockdown viability, ATP luminescence, 48 h; Potency, µM (highest dose often 46.1 µM), most hits filed as cytotoxic; hit rate 2% among 360,000; AID 686971, 2013
#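 After a 2 h attachment period, IDH1KD HT-1080 cells took pin-transferred compound for 48 h at 37 °C; ATP-based luminescence after 10 min room-temperature reagent incubation reported viability.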
# IL-1B inflam inh: qHTS for Inhibitors of Inflammasome Signaling: IL-1-beta AlphaLISA Primary Screen. THP-1 LPS/ATP IL-1B secretion, AlphaLISA, 16 h; hits give low values. activity change, % at 57.5 µM. hit rate 4.7% among 360,000. AID 743279, 2014; in the data active means activity change below about -50%; inconclusive means mostly about -30% to -49%
#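 THP-1 cells pretreated 1 hr with compounds (up to 57.5 uM final), then stimulated with LPS (250 ng/mL final) plus ATP (1.25 mM final); secreted IL-1B measured by AlphaLISA after 16 hr, decreased signal indicating inhibition.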
# KB-3-1 tox: qHTS assay for MDR1-selective chemotherapeutics: Primary screen using the parental adenocarcinoma cell KB-3-1. KB-3-1 viability, CellTiter-Glo ATP luminescence, 72 h. Potency, µM (titrated, usually from 46.1 µM), hits mostly cytotoxic. hit rate 1.4% among 400,000; further: nearly all actives have a fitted effect of over 60% in size
#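 Viability of parental KB-3-1 cells, measured by CellTiter-Glo luminescence, followed a 72 h incubation at 37 °C with pinned compounds in phenol-red-free DMEM containing 10% FBS.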
# Numbers stand for hits; - = inactive; ? = inconclusive; . = not tested or not shown; [ ] = remark or other dose. Shown are actives, neighbours in structure and some others; about 8.8% of the full set was active somewhere. Unless noted, the call rests on the fitted dose curve; in most records, active means well fitted curve in the direction sought with a large enough effect; inconclusive means small, poorly fitted or top-dose-only effect, or another doubt; inactive means no such curve, though single readings can be large; an effect the other way counts as inactive or inconclusive.
SMILES,HT1080-NT tox,KB-V1 MDR tox,HT1080 IDH1KD tx,IL-1B inflam inh,KB-3-1 tox
O=C(O)Cc1cn(Cc2ccc(F)cc2)c2ccccc12,-,-,-,-,-
CN1CCN(S(=O)(=O)c2ccc([N+](=O)[O-])cc2)CC1,-,-,-,-,-
CC(C)(C)C1CCc2nc(NC(=O)COc3ccc(F)cc3)sc2C1 (stereo unspecified),.,-,.,.,-
Cc1ccc(Cl)c(NC(=O)COC(=O)c2nn(-c3ccccc3)cc2O)c1Cl,-,-,-,-,-
CN(Cc1ccccc1)C1=CC(=[N+]2CCCCC2)CC(C)(C)C1,?,-,?,-70,?
COc1ccc(C(=O)NCCC2=CCCCC2)cc1OC1CCN(C(C)C)CC1,?,-,-,-,-
COc1ccc(OC)c(NC(=O)CSC2=Nc3ccccc3C3=NC(CCC(=O)NCCc4ccccc4)C(=O)N23)c1 (stereo unspecified),.,-,.,.,?
O=[N+]([O-])c1ccc(Cl)c(/C=N/n2c(COc3ccccc3)n[nH]c2=S)c1,?,16µM,-,-,-
CN(C)S(=O)(=O)c1cccc(NC(=O)c2cccc(S(=O)(=O)N3CCCCC3)c2)c1,-,18µM,-,-,?
Cc1ccccc1NC(=O)c1nnn(-c2ccc3c(c2)OCCO3)c1N,-,-,-,-65,-
Fc1ccc(Nc2c(-c3ccco3)nc3ccccn23)cc1,-,-,-,-64,-
O=c1c2ccc(Cl)cc2[nH]c(=S)n1Cc1cccnc1,-,18µM,-,-,-
O=C(NCc1ccccc1CN1CCCC1)c1cc2cc(Cl)ccc2o1,-,?,-,-,-
O=C(CN1CCc2ccccc2C1)Nc1cc(S(=O)(=O)N2CCOCC2)ccc1N1CCCC1,-,4.1µM,-,-,-
COc1cccc(C(=O)Oc2c(CN3CCOCC3)cc(Cl)c3cccnc23)c1,?,7.31µM,11.6µM,-,?
COc1cccc(NC(=O)CCc2c(C)nc3ncnn3c2C)c1,.,-,.,.,-
C=CCOc1ccc(Br)cc1CNC(C)(C)CO,-,-,-,-,-
CC(C)NS(=O)(=O)c1ccc(OCC(=O)Nc2ccc(F)cc2F)cc1,-,16µM,-,-,-
COC(=O)c1cn(NC(=O)Cc2ccc(Cl)cc2)c(=O)c2ccccc12,-,21µM,-,-,-
CN(C)CCCNS(=O)(=O)c1ccc(Cl)s1,-,-,-,-,-
O=[N+]([O-])c1cc(Cl)cc(/C=N/Nc2nc3ccccc3s2)c1O,21µM,?,18µM,-,?
CC1(C)CC(N2CCCC2)=CC(=[N+]2CCCC2)C1,?,-,?,-,18µM
COc1cccc(-c2cnc3c(NC(C)=O)cc(-c4ccc(S(C)(=O)=O)cc4)cn23)c1,?,?,?,?,-
COc1ccccc1CC(=O)Nc1ccc2c(c1)OC1(CCCC1)O2,-,-,-,-73.6,-
CC(C)CN(CC(C)C)C(=O)Cc1coc2ccc3ccccc3c12,?,23.1µM,-,?,?
SMILES,HT1080-NT tox,KB-V1 MDR tox,HT1080 IDH1KD tx,IL-1B inflam inh,KB-3-1 tox
COc1c(Cl)cnn(-c2ccc(C)cc2)c1=O,-,-,-,-,-
CN1CCN(c2ccc(-c3cc(NC=O)c4ncc(-c5ccc(F)c(Cl)c5)n4c3)cc2)CC1,?,?,?,-,?
COc1ccc(N2CCN(C(c3ccccc3)c3nnnn3C(C)C)CC2)cc1 (stereo unspecified),.,-,.,.,?
COc1ccc(-c2csc3ncnc(N4CCN(C(=O)c5ccco5)CC4)c23)cc1,-,-,-,-,-
CC(=O)n1cc([C@H]2C=C(C(=O)N3CCN(Cc4ccccc4)CC3)O[C@@H](OCCCCO)C2)c2ccccc21,-,-,-,-,-
Cc1cccc2cc(CN(Cc3nnnn3C3CCCC3)C3CCCCC3)c(=O)[nH]c12,-,23µM,-,-,-
CC(=O)Nc1ccc(OC(=O)c2ccc(Br)c([N+](=O)[O-])c2)cc1,-,-,?,-147,-
CCCCNC(=O)O[C@@H]1C[C@H]2CCCC(=O)N3CC[C@@H](C1)[C@@H]23,-,?,-,-,-
O=C(Nc1c2c(nn1-c1ccc(F)cc1)CS(=O)(=O)C2)C12CC3CC(CC(C3)C1)C2,-,23.1µM,-,-,-
Clc1ccc(-c2nnc3c4ccccc4nc(N4CCOCC4)n23)cc1Cl,-,2.6µM,-,-,-
C[C@@H](C(=O)NCc1ccccc1)[C@@H]1C[C@@]1(C)[C@@H](NC(=O)OCc1ccccc1)c1ccccc1,-,-,-,-57,?
COc1ccc(C2=CC(c3ccc(F)cc3)n3nnnc3N2)cc1 (stereo unspecified),-,-,-[9.24 µM],?,-
COc1ccc(-c2csc(Nc3ccc(S(N)(=O)=O)cc3)n2)cc1OC,-,-,-,-64,-
COc1nc(Nc2ccccc2F)nc(OC)n1,-,?,-,-,?
NNC(=O)c1ccc(COc2cccc3ccccc23)cc1,-,-,-,-,-
Cc1ccccc1OCc1nnc(SCc2cc(=O)c3cc(F)ccc3[nH]2)n1C,.,-,.,.,21µM
CCN(C(=O)COC(=O)c1cccc(S(=O)(=O)NCc2ccccc2)c1)c1ccccc1,-,?,-,-,-
CCCCC[n+]1ccn(C2=C([O-])c3ccccc3C(=O)/C2=N\S(=O)(=O)c2ccc(Br)cc2)c1,-,-,-,-,?
CCc1ccc(-c2cn3nc(C)c(C)nc3n2)cc1,-,18.4µM,-,-,-
O=c1cc(-c2ccccc2Cl)oc2cc(O)cc(O)c12,-,-,-,-,-
CN(C(=O)CSc1cc(C(=O)c2nccn2C)c2ccccc2n1)c1ccccc1,-,?,-,-56,?
COc1ccc(C(=O)c2ccccc2C(=O)c2ccccc2)cc1,-,18µM,-,-,-
CCc1nc(N)nc(N)c1-c1ccc(Cl)cc1,0.82µM,?,1.2µM,-,?
Cc1cc(C)c(S(=O)(=O)NCc2cccnc2)c(C)c1,-,?,-,-,-
